Shown are actives, neighbours in structure and some others; about 2.7% of the full set was active somewhere.
rCAG binder: r(CAG) repeat RNA binding; AID 651821; inhibition, % at 3 µM; 1.3% of 370,000 active; TO-PRO-1 dye displacement fluorescence;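 active means inhibition above the plate cutoff, the mean of all test compounds on that plate plus 3 SD, cut at about 35% in these data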;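 further: 0% = DMSO alone and 100% = 100 µM mitoxantrone as full dye displacement; higher means more dye released from RNA so lower well fluorescence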
bovine MsrA act: activators of bovine methionine sulfoxide reductase A | purified bovine MsrA, absorbance read-out | AID 602163 | 0.3% of 360,000 active | activation, % at 10.6 µM; in the data active means activation above about 7.5%;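 further: 0% = vehicle and 100% = reference activator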
MsrA inh: inhibits bovine methionine sulfoxide reductase A; purified bovine MsrA, absorbance read-out; inhibition, % at 15.5 µM; 0.75% of 360,000 active; in the data active means inhibition above about 4.5%;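 further: 0% = vehicle wells with enzyme and 100% = reference inhibitor wells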
NadD inh: NadD (S. aureus) enzyme inhibition; purified NadD enzyme, colorimetric absorbance read-out; inhibition, % at 20 µM; 0.78% of 360,000 active; AID 602399; in the data active means inhibition above about 26%
rCAG binder conf: r(CAG) RNA repeat binding, confirmation | AID 652065 | 70% of 4,300 active | inhibition, % at 3 µM | shares compounds with rCAG binder | TO-PRO-1 dye displacement fluorescence;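 active means inhibition above a per-plate cutoff, the mean inhibition of sample wells plus 3 SD, cut at about 35% in these data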;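 further: loss of TO-PRO-1 fluorescence as compound displaces dye from 1x1 AA loop RNA; 0% = DMSO only wells and 100% = 100 µM mitoxantrone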
dCAG dye counter: DNA CAG dye complex inhibition counter-screen; shares compounds with rCAG binder; d(CAG) DNA oligo TO-PRO-1 dye displacement, fluorescence; inhibition, % at 3 µM; 94% of 4,300 active; AID 652068;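 active means inhibition above its plate's cutoff, the mean test-well inhibition plus 3 SD, cut at about 4.8% in these data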;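 further: 0% = DNA dye mix with DMSO and 100% = 100 µM mitoxantrone; hits displace the dye from DNA and so lower well fluorescence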
dCAG dye DR: counter-screen for rCAG binders: inhibitors of DNA CAG TO-PRO-1 complex | IC50, µM | shares compounds with rCAG binder | 20% of 250 active | DNA CAG/GTC duplex TO-PRO-1 dye displacement fluorescence; in the data active means IC50 below about 10 µM
* = called active by the depositor; i = inactive; . = not tested or not shown.

SMILES | rCAG binder | bovine MsrA act | MsrA inh | NadD inh | rCAG binder conf | dCAG dye counter | others
NC(c1csc(NC(=O)Nc2ccccc2)n1)C1CCCCC1 (stereo unspecified) | 41.7* | -2.1 | -0.1 | 0.3 | 24.4 | 4.8*
COc1cccc(CNC(=O)CCS(=O)(=O)c2ccc3c(c2)NC(=O)CO3)c1 | 4.5 | -0.1 | -1.0 | -4.1 | . | .
Cc1cc(C(F)(F)F)nn1CC(=O)NNC(=S)Nc1ccc(Cl)cc1 | 16.7 | -8.6 | -0.1 | -2.5 | . | .
Cc1ccccc1NC(=O)Cc1nc(COC(=O)c2nccnc2N)cs1 | 10.7 | 0.0 | 2.4 | 13.7 | . | .
O=C(CC1C[C@H](C(=O)N2CCOCC2)[C@@]2(CCC3CCCC3)c3[nH]c4ccccc4c3CCN2C1=O)NCCCn1ccnc1 (stereo partly specified) | 35.1* | -2.4 | 2.6 | 9.8 | 1.8 | 2.1
Cc1ccc(-n2c(C)cc(/C=C3/C(=N)N4C(c5ccccc5)=CSC4=NC3=O)c2C)cc1 | 3.4 | -4.2 | -0.3 | 19.9 | . | .
CCOC(=O)CCCCC1C(CCCC(=O)OCC)C=NN1C (stereo unspecified) | 2.2 | -0.9 | -1.4 | -0.2 | . | .
O=C1CS(=O)(=O)N(Cc2ccccc2F)c2ccc(Br)cc21 | 44.2* | 5.3 | 0.3 | 7.0 | 29.4 | 13.3*
Cc1cc(C)c(C)c(S(=O)(=O)Nc2ccccc2C(=O)NN2CCOCC2)c1C | 20.6 | -2.3 | -0.5 | 1.2 | . | .
Cc1[nH]n(-c2ccccc2)c(=O)c1N=Nc1c(O)cc(S(=O)(=O)N(C)C)c2ccccc12 | 41.7* | -0.9 | 1.0 | 55.9* | 89.0* | 66.9*
CCOC(=O)N1CCN(S(=O)(=O)c2ccc(C(=O)NNc3nc4c(C)cc(C)cc4s3)cc2)CC1 | 68.9* | -2.4 | 1.9 | 14.9 | 64.3* | 24.6*
CSCCC(NC(=O)c1ccc(C(C)(C)C)cc1)C(=O)O (stereo unspecified) | 2.4 | -2.2 | -0.7 | -3.0 | . | .
Cc1cc(C)c(C(=O)/C=C/C=C/c2ccccc2)c(=O)[nH]1 | 3.1 | -7.2 | 3.7 | 2.6 | . | .
Cc1cc(/C=C(\C#N)C(=O)NCC2CCCO2)c(C)n1-c1ccc(Cl)cc1 (stereo unspecified) | 3.9 | -2.9 | 3.7 | 2.0 | . | .
COc1ccc2nc(N/C(=N/S(=O)(=O)c3cccs3)c3ccccc3Cl)sc2c1 | 47.7* | -11.1 | 1.9 | 6.9 | 41.3* | 13.2*
CCOC(=O)c1cc2c(=O)n3ccccc3nc2n(Cc2ccco2)c1=NC(=O)c1ccccc1OC | 8.5 | -10.5 | -0.8 | 28.1 | . | .
COc1ccccc1NS(=O)(=O)c1cc([N+](=O)[O-])ccc1N/N=C/c1c[nH]c2ccccc12 | 74.4* | -0.9 | 0.0 | 25.6 | 71.2* | 35.6*
COc1cc(CN2c3ccccc3C(=O)CS2(=O)=O)cc(OC)c1 | 47.0* | -4.4 | -0.4 | -0.2 | 15.2 | 8.5*
Cc1oc(-c2ccccc2)cc1C(=O)Nc1cccc(/C=C\C(=O)O)c1 | 40.5* | -3.7 | 0.5 | 1.9 | 28.7 | 5.7*
O=C(Nc1cccc(C(F)(F)F)c1)C(Sc1n[nH]c(=O)[nH]c1=O)c1ccccc1 (stereo unspecified) | 38.9* | -3.8 | 0.8 | 3.2 | 38.3* | 11.9*
CCOc1ccccc1C(=O)N[C@H](C(=O)OCC(=O)Nc1nnc(-c2ccccc2)o1)C(C)C | 12.4 | -1.3 | 0.8 | 20.2 | . | .
CSc1ccccc1NC(=O)c1noc(C)c1[N+](=O)[O-] | 1.9 | -3.2 | 1.2 | -1.5 | . | .
Cc1ccc(NC(=O)Cc2c(C(=O)O)n(C)c3ccccc23)cc1F | 27.2 | -2.9 | 1.1 | -4.2 | . | .
O=C(NC(Cc1c[nH]c2ccccc12)C(=O)O)OCC1c2ccccc2-c2ccccc21 (stereo unspecified) | 69.5* | -3.3 | -1.1 | 5.3 | 59.1* | 18.4*
CCCCn1c(NC(=O)c2ccccc2Cl)c(C#N)c2nc3ccccc3nc21 | 91.5* | -0.7 | 1.2 | 19.2 | 84.7* | 58.3*
SMILES | rCAG binder | bovine MsrA act | MsrA inh | NadD inh | rCAG binder conf | dCAG dye counter | others
Cc1cc(/C=N/NC(=O)C(O)(c2ccccc2)c2ccccc2)c(C)n1-c1ccc(C(=O)O)cc1 | 35.2* | -9.2 | 2.9 | 6.7 | 28.1 | 11.6*
CCc1ccc(NC(=O)C(C)OC(=O)C2CCC(=O)N2)cc1 (stereo unspecified) | -1.2 | -4.4 | -1.1 | -6.2 | . | .
Cc1nn(-c2ccccc2)c(Cl)c1/C=N/NC(=O)c1ccccc1NS(=O)(=O)c1cccs1 | 76.1* | -8.8 | 0.8 | 17.4 | 79.7* | 44.8*
CCN(CC)S(=O)(=O)c1cccc(C(=O)Nc2cccc(C)c2)c1 | -2.3 | -2.8 | -0.9 | -7.9 | . | .
N#C/C(=C/c1cn(CC(=O)O)c2ccccc12)C(=O)Nc1ccccc1 | 5.1 | -9.2 | 0.6 | -2.6 | . | .
COC(=O)Cn1c(=O)c2c(n(Cc3ccccc3)c1=O)N/C(=C/c1ccc(Br)cc1)C2=O | 62.3* | -7.1 | 1.6 | 2.8 | 75.0* | 39.6*
O=C1/C(=C/C=C/c2ccco2)SC(=S)N1NS(=O)(=O)c1ccccc1 | 89.3* | -6.4 | 0.0 | 14.5 | 87.3* | 61.4*
COc1ccc(NC(=S)NNc2ccc([N+](=O)[O-])cc2S(=O)(=O)Nc2ccc(C)cc2C)cc1 | 39.0* | -3.3 | 1.8 | 18.8 | 80.7* | 45.1*
CNc1cc(-c2ccc(O)cc2C)ncn1 | 4.1 | -3.2 | -1.2 | -0.3 | . | .
O=C(CCNC(=O)c1ccc([N+](=O)[O-])cc1)Nc1ccc(F)c(F)c1F | 0.6 | -2.5 | 0.6 | -12.3 | . | .
COc1cc(C(=O)NCCNC(=O)c2ccco2)cc(OC)c1OC | 45.8* | -1.1 | 2.3 | 18.5 | 42.6* | 12.6*
COc1cc(NC(=O)Nc2nc(C(N)C3CCCCC3)cs2)cc(OC)c1OC (stereo unspecified) | 30.6 | -3.0 | 0.9 | 2.3 | . | .
O=C(O)COc1ccccc1/C=N/Nc1ccc(S(=O)(=O)Nc2ccc(Cl)cc2)cc1[N+](=O)[O-] | 84.3* | -1.9 | 3.6 | 25.7 | 90.9* | 70.1*
O=C(NCC(c1cccs1)N1CCOCC1)c1ccccc1NS(=O)(=O)c1cc([N+](=O)[O-])ccc1Cl (stereo unspecified) | 42.0* | -2.8 | 1.0 | 1.8 | 40.2* | 10.8*
O=C(Nc1sc(-c2ccccc2)cc1C(=O)O)c1ccccc1 | 85.3* | -3.7 | 4.3 | 1.3 | 73.4* | 33.5* | dCAG dye DR=i
O=C(O)CC(C(=O)O)C(=Cc1ccccc1)c1ccccc1 (stereo unspecified) | 0.4 | -1.7 | 1.3 | 1.4 | . | .
C/C(=N\Nc1c(Cl)c(Cl)nc(C(=O)O)c1Cl)c1ccc(O)cc1 | 39.5* | -6.6 | 2.6 | -6.0 | 9.5 | 4.5*
O=C(O)CC1(CC(=O)NCc2ccc(C(F)(F)F)cc2)CCCCC1 | 13.3 | -2.6 | 1.3 | 0.1 | . | .
COc1ccc(O)c(/C=N/NC(=S)Nc2cccc(S(=O)(=O)N(C)C)c2)c1 | 21.8 | -1.6 | 2.3 | -1.1 | . | .
CC(/C=N/n1c(-c2ccc(Cl)cc2)n[nH]c1=S)=C\c1ccco1 | 39.0* | 0.3 | 2.5 | 9.5 | 38.6* | 11.9*
